Shiga toxin inh: A qHTS for Small Molecule Inhibitors of Shiga Toxin | Vero cells, Shiga toxin protein synthesis inhibition reporter | inhibition, % at 38.7 µM | actives 9.2% (n = 290,000) | AID 2315, 2010; in the data active means inhibition mostly above about 28%, no sharp cut-off; inactive means mostly below about 43%; further: 0% is about no effect
Pf growth 96h: Primary qHTS for delayed death inhibitors of the malarial parasite plastid, 96 hour incubation; Potency, µM (series often up to 28.7 µM), for the others: top-dose activity change, negative = inhibition, actives largely listed as inhibitors; P. falciparum luciferase reporter growth, 96 h; actives 6.9% (n = 320,000); further: potency means the concentration at half of the fitted maximal effect; on the % scale 0 is the no-effect control and ±100 the full control effect
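Two parasite generations (96 h, 37 C, 5% CO2) of compound exposure in infected erythrocytes (0.05% parasitemia, 2% hematocrit). Luciferase-reporter P. falciparum; decreased luminescence indicates inhibited growth, aimed at apicoplast-acting delayed death.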
Pf growth 48h: Primary qHTS for delayed death inhibitors of the malarial parasite plastid, 48 hour incubation. Potency, µM (series often up to 28.7 µM), for inactives: top-dose activity change, negative = inhibition, most hits filed as inhibitors. AID 504832, 2011. actives 5.9% (n = 310,000). P. falciparum luciferase growth in erythrocytes, 48 h; further: potency means the concentration at half of the fitted maximal effect; on the % scale 0 is the no-effect control and ±100 the full control effect
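Compounds are pin-transferred into medium, infected erythrocytes (2% hematocrit, 0.1% parasitemia final) are added, and plates sit one parasite generation at 37 C in 5% CO2. Detection reagent is then added and luminescence measured.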
CHX counter: Cycloheximide Counterscreen for Small Molecule Inhibitors of Shiga Toxin. max response, %. cell reporter, cycloheximide protein synthesis inhibition counterscreen. AID 2314, 2010. actives 12% (n = 300,000); in the data active means max response mostly above about 13%, no sharp cut-off; inactive means mostly below about 14%; further: read at 38.3 µM for the half of the compounds with a filed dose; 0% is about no effect
NS1 function inh: qHTS Assay for Inhibitors of Influenza NS1 Protein Function. Potency, µM (titrated, usually from 46.1 µM), inactives show at the top dose activity, positive = more growth. actives 0.4% (n = 270,000); calls by dose curve; further: potency means the concentration at half of the fitted maximal effect; actives are rising curves; nearly all actives have a fitted effect of over 50% in size
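S. cerevisiae expressing influenza A NS1, grown in glucose, washed, then diluted 1:100 into pH 6.0 -URA galactose medium with 23 nl compound. Growth recovery read as OD600; NS1-free strain serves as control.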
SARS PLpro yeast: qHTS of Yeast-based Assay for SARS-CoV PLP; Potency, µM (highest dose often 32.9 µM), without a hit: at the top dose activity, positive = growth rescue, actives largely listed as activators; S. cerevisiae expressing SARS-CoV PLpro, growth rescue; actives 0.19% (n = 330,000); calls by dose curve; further: potency means the concentration at half of the fitted maximal effect; 0% is about no effect; nearly all actives have a fitted effect of over 55% in size
Starred values were filed as active, the others as inactive; ? = inconclusive; . = no result given; [ ] = remark or other dose. Most compounds without a hit are left out; they make up all but 21% or so of the library. Unless noted, the call rests on the fitted dose curve; in most records, active means well fitted inhibition curve with a large enough effect; inconclusive means small, poorly fitted or top-dose-only effect, or another doubt; inactive means no such curve, though single readings can be large or run the other way.

SMILES | Shiga toxin inh | Pf growth 96h | Pf growth 48h | CHX counter | NS1 function inh | SARS PLpro yeast
O=C(CC(=O)c1ccccc1)Nc1ccc(Cl)cc1 | 80* | 23% | 34% | 36* | -3% | -6%
CC(C)Sc1nnc(CNC(=O)C23CC4CC(CC(C4)C2)C3)n1C1CCCCC1 | 15 | 21% | -7% | 1 | -7% | -9%
O=C(Nc1cccnc1)c1cc(-c2ccc(Cl)cc2Cl)on1 | 63* | 34% | 164% | 28* | -2% | -5%
Cc1cc(OCC(=O)OC(C)C(=O)Nc2ccc(N3CCOCC3)cc2)ccc1Cl (centres undefined) | . | 91% | 31% | . | . | -1%
COc1cc2nc(NCCCN3CCN(C)CC3)n3nc(-c4ccccc4)nc3c2cc1OC | -3 | . | . | 6 | -3% | 7%
O=C(NCCc1ccccc1)C1CC(=O)N(C2CCCCC2)C1 (centres undefined) | -4 | 5.9µM* | 11% | -3 | 5% | 8%
Cc1cccc(S(=O)(=O)c2c(N)n(/N=C/c3cccnc3)c3nc4ccccc4nc23)c1 | -26 | . | -20% | -3 | -90% | -2%
O=C(NC1(C(F)(F)F)C(=O)Nc2c1c(=O)[nH]c(=O)n2Cc1ccco1)C1CC1 (centres undefined) | 2 | 15% | -13% | -2 | 2% | 9%
COc1ccc(/C=C2\SC(=O)N(CCNC(=O)C3CCN(S(=O)(=O)c4cccs4)CC3)C2=O)cc1 | 44* | -31% | 54% | 35* | -9% | 4%
Cc1cccc(SC2CCN(Cc3nc(CC4CC4)no3)CC2)c1 | -4 | -5% | 12% | -2 | -2% | -1%
CC(C)CC(c1nnnn1CCc1ccccc1)N1CCC(C(N)=O)CC1 (centres undefined) | 3 | 9.3µM* | 19% | -1 | -3% | 12%
O=C(Nc1ccc(N2CCN(C(=O)c3ccco3)CC2)cc1)c1ccccc1F | 24 | ? | ? | 22* | -4% | 1%
CSCC[C@H](NC(=O)[C@H](CCCN=C(N)N)NC(=O)[C@@H]1CCCN1C(=O)[C@H](Cc1ccccc1)NC(=O)[C@H](C)NC(=O)[C@H](CC(C)C)NC(=O)[C@H](Cc1ccc(O)cc1)NC(=O)[C@H](CC(N)=O)NC(=O)[C@@H](N)CCSC)C(N)=O | -15 | . | . | -4 | . | .
O=C(COc1ccc(Br)cc1Cl)c1ccc[nH]1 | 69* | 193% | 232% | 38* | . | -5%
COc1cccc(NC(=O)Cn2cc(C(=O)c3ccc(C)cc3)c(=O)c3cc(OC)ccc32)c1 | . | ? | ? | . | . | -11%
COc1ccccc1CNC(=O)CC12CC3CC(CC(Br)(C3)C1)C2 | -7 | -12% | ? | -5 | 0% | 5%
Cc1ccc(SCC(=O)O/N=C(\N)c2cccc([N+](=O)[O-])c2)cc1 | -13 | -4% | -4% | -1 | 8% | -25%
O=C(Nc1nccs1)c1ncc(Cl)c(Cl)c1Cl | 66* | -16% | -23% | 42* | -5% | -1%
CC(=O)Nc1nc2cc(N)ccc2s1 | . | ? | 9% | . | . | 9%
COc1ccccc1NC(=O)C(C)OC(=O)CCC1CCCCC1 (centres undefined) | -6 | 0% | ? | -2 | -27% | -1%
COc1ccc(OCc2nnc(SCc3ccc(C(=O)O)cc3)o2)cc1 | -9 | -2% | -2% | -1 | -1% | 1%
CC(=O)c1ccc(N2CCN(C(=O)CNS(=O)(=O)c3ccc4c(c3)OCCCO4)CC2)c(F)c1 | . | ? | ? | . | . | -2%
CCCC(=O)Nc1nc2ccc(S(N)(=O)=O)cc2s1 | 14 | -10% | 11% | 13 | -4% | -7%
O=C(CN1C(=O)S/C(=C\c2ccccc2)C1=O)NNC(=O)c1ccccc1O | 4 | 13% | 6% | -3 | 10% | 8%
CC1C(=O)C(C)C(c2ccccc2F)NC1c1ccccc1F (centres undefined) | -9 | ? | 14% | -2 | -2% | -3%
SMILES | Shiga toxin inh | Pf growth 96h | Pf growth 48h | CHX counter | NS1 function inh | SARS PLpro yeast
CC(C)(C)NC(=O)COC(=O)c1ccccc1NC(=O)c1ccco1 | 15 | 9% | -27% | -1 | 2% | -7%
CC1CCc2sc(C(=O)NC3CCN(Cc4ccccc4)CC3)cc2C1 (centres undefined) | . | 6.6µM* | 8.3µM* | . | . | -2%
COc1ccc(C)cc1NC(=O)CNC(=O)c1sc2ccccc2c1Cl | . | 77% | 17% | . | . | 3%
CCOC(=O)c1ccc(NC(=O)c2nc[nH]c2C(=O)N[C@@H](CC(C)C)C(=O)OC(C)(C)C)cc1 | -2 | 9.3µM* | 7.4µM* | -3 | 10% | 1%
CCOc1ccc(-c2nc(C)c(C(C)=O)n2O)cc1 | 16 | . | 27% | 6 | -55% | -18%
O=C(CN(Cc1ccccc1Cl)C(=O)c1ccc(CN2CCOCC2)o1)NCc1ccccc1 | 42 | 6.6µM* | -14% | -1 | -7% | -1%
O=C(Nc1nc(-c2ccccc2)cs1)c1cccc([N+](=O)[O-])c1 | 100* | 107% | -24% | 50* | 3% | 2%
C1=C(CCNc2ncnc3c2[nH]c2ccccc23)CCCC1 | 116* | 0.26µM* | ? | 26* | -38% | -102%
COc1ccc(F)cc1C(=O)C1CCCN(Cc2cccn2-c2ccccn2)C1 (centres undefined) | 2 | 3.3µM* | 10µM* | -2 | -3% | -1%
Nc1nc(Br)c2ccccc2c1-c1ccccc1 | 20 | ? | ? | 16 | . | 0%
O=C(CNC(=O)c1cccs1)Nc1ncccc1O | . | 6% | 17% | . | . | -3%
CCCCCN1CC(=O)N2[C@@H](Cc3c([nH]c4ccccc34)C2(C)C)C1=O | -13 | ? | ? | -4 | -1% | 2%
CCCc1cc2c(=O)c(-c3ccccn3)coc2cc1OC | 90* | 16% | 136% | 44* | -18% | 1%
CC1(C)CC(=O)c2sc(NC(=O)CN3CCCCC3)nc2C1 | 27 | ? | 5% | 16 | -2% | -3%
CC1SCC(NC(=O)c2ccc(Cl)cc2)CS1 (centres undefined) | 49* | 87% | 42% | 29* | 0% | 0%
COC(=O)c1cc(NC(=O)c2cccc([N+](=O)[O-])c2C)ccc1Cl | 19 | 3% | 0% | 4 | -4% | -2%
CNC(=O)c1ccc(-c2nc(-c3ccccc3)cs2)cc1 | 43* | 91% | 50% | 32* | -4% | -2%
Cc1cccc(OCCCN2CCOCC2)c1C | 17 | 6.6µM* | 34% | 8 | -14% | 0%
COc1ccccc1C(=O)n1nc(-c2ccccc2)nc1NCc1ccco1 | 46 | -49% | 46% | 21* | -132% | -34%
O=C(CN1CCCC1=O)NC1CCCc2c1cnn2-c1cc(F)cc(F)c1 (centres undefined) | 26 | 26% | -3% | 22* | 18% | 14%
CCCCOc1ccc([N+](=O)[O-])cc1C(=O)O | 4 | ? | -17%[5.75 µM] | -4 | . | 1%

Compound activity from PubChem.
